# The source made the active and inactive calls. Rule for the calls: active = hit-call score of the fitted dose curve at least 0.9, where 1 is the maximum; inactive = score below 0.9.
# Read-out: Bcl-2 (BID) gene, BID (gene 637)
# Assay: LTEA_HepaRG_BID: Life Technologies and Expression Analysis (LTEA) Assay for Bcl-2 (BID) gene using HepaRG (AID 2283476)
# Conditions: mRNA level, 48 h; actives raise or lower the signal
# Experimental: LTEA_HepaRG is a cell based, multiplexed-readout assay that uses HepaRG, a human liver cell line, with measurements taken at 48 hours after chemical dosing on a 96-well plate.LTEA_HepaRG_BID is one of 102 assay component(s) measured in the LTEA HepaRG cell culture assay. It is a marker of Cell proliferation, survival, death.Data from the assay component LTEA_HepaRG_BID was analyzed into 1 endpoint. This assay endpoint, LTEA_HepaRG_BID, was analyzed with bidirectional fitting relative to DMSO as the negative control and baseline of activity. Using a type of inducible reporter, measures of mRNA induction for gain or loss-of-signal activity can be used to understand regulation of transcription factor activity. To generalize the intended target to other relatable targets, this assay endpoint is annotated to the cell cycle intended target family, where the subfamily is Cell proliferation, survival, death.
# A total of 1060 chemcials from the ToxCast library were tested in eight-point concentration-response experiments. Cell culture and cytotoxicity assays were conducted at Thermo Fisher Scientific's Custom Services facility (Madison, WI). A single lot of human HepaRG cells (Thermo Fisher Scientific, Frederick, MD) was used for the cell culture experiments. 96-well format collagen type I coated plates of human HepaRG cells were prepared using established methods. Briefly, cryopreserved HepaRG cells were thawed, plated at a density of approximately 100,000 cells/well in HepaRG Thaw, Plate, and General Purpose media (HPRG770, Thermo Fisher Scientific), and incubated for 48 hours. 0.5% DMSO was selected as vehicle control to balance the requisite need of DMSO in HepaRG cultures to maintain differentiation (for example, baseline metabolism, proportions of hepatocytes vs. cholangiocytes), while enabling further hepatic receptor pathway activation (for example, PXR and CAR) in response to chemical exposure. 48 hours after plating, the culture medium was replaced with HepaRG Serum-Free Incudtion Media. Cells were exposed to each test chemical in duplicate and maintained in CO2 incubators for another 48 hours. Chemical plates were thawed to room temperature and 200x concentrations of treatment groups were prepared. 8-point conentration-reponse curves were made with the highest exposure at 100 uM, followed by half-log dilutions, all in 0.5% DMSO. Each test plate contained variouse controls, induction positive controls (1mM phenobarbital), cytotoxicity positive controls ([…] aflatoxin B1), vehicle controls (0.5% DMSO), and total lysis controls (0.5% DMSO). Cell morphology images were taken using an Essen IncuCyte FLR automated microscope, with six 96-well plates imaged in about 24 minutes. Images were captured and exported and JPEG files. Spent culture media was transfered to black-well plates for the LDH assay, and remaining media was sorted at -80 C for later use. Cells were treated with RLT buffer and frozen until shipped for gene expression analysis. Total RNA was isolated from the cell suspension in 75 uL of Buffer RLT (Qiagen, Germantown, MD 20874) by Quintiles/Expression Analysis (Durham, NC) using a custom isolation procedure. Total RNA from each plate well was transferred to a preamplification plate. Fluidigm's 96.96 Dynamic ArrayTM (Fluidigm, Amsterdam, the Netherlands) technology was used for gene expression analyses by quantitative reverse transcription polymerase chain reaction (qRT-PCR, performed by Quintiles/Expression Analysis, Durham, NC)89. Standard TaqManTM Assays (Applied Biosystems/ThermoFisher Scientific, Foster City, CA) were used to assess the expression of 93 genes selected based on their selectivity and sensitivity to important hepatic receptors known to be modulated by environmental chemicals; importance in human hepatocyte functionality; and hepatotoxicity. […]
Structure (SMILES),outcome,AC50
OCC(CO)n1cnc(-c2ccc(F)cc2)c1-c1ccnc(Oc2ccccc2)n1,inactive,
CCCC[C@H]1CN(CC2CCOCC2)C(=O)OC12CCN(C1(C)CCN(C(=O)c3c(C)ncnc3C)CC1)CC2,inactive,
CC(N)=O,,321 nM (active)
O=NO,inactive,
CCc1nc(N)nc(N)c1-c1ccc(Cl)cc1,inactive,
CN(C)CCCN1c2ccccc2Sc2ccc(Cl)cc21,inactive,
CC(=O)S[C@H](C(=O)N[C@H]1Cc2ccccc2[C@H]2CCC[C@@H](C(=O)O)N2C1=O)C(C)C,inactive,
CCCCCCC(C=O)=Cc1ccccc1,inactive,
O=C(O)CC(O)(CC(=O)O)C(=O)O,inactive,
CC(=O)[C@@]1(O)CC[C@H]2[C@@H]3CCC4=CC(=O)CC[C@]4(C)[C@H]3CC[C@@]21C,inactive,
CC(C)(C)c1ccccc1,inactive,
CCOCCOCCO,inactive,
C=CCc1ccc(OC)c(OC)c1,,9920 nM (active)
NCCOCCOCCN,inactive,
O=C1CCCCC1,inactive,
O=C(Oc1ccccc1)c1cccc(C(=O)Oc2ccccc2)c1,inactive,
CC(C)c1cccc(C(C)C)c1NC(=O)NS(=O)(=O)c1cc(C(C)(C)O)co1,inactive,
COC(=O)CCC(=O)OC,inactive,
CCCCCCCCCCCCCCOS(=O)(=O)O,inactive,
N[C@@H](Cc1c[nH]c2ccccc12)C(=O)O,inactive,

Structure (SMILES),outcome,AC50
COC(=O)[C@H]1[C@H]2C[C@@H]3c4[nH]c5cc(OC)ccc5c4CCN3C[C@H]2C[C@@H](OC(=O)c2cc(OC)c(OC)c(OC)c2)[C@@H]1OC,inactive,
CCCCc1nc2cccnc2n1Cc1ccc(-c2ccccc2-c2nnn[nH]2)cc1,inactive,
CC(C)OC(=O)C(C)(C)Oc1ccc(C(=O)c2ccc(Cl)cc2)cc1,,42.2 nM (active)
O=C1O[C@H]([C@H](O)CO)C(O)=C1O,inactive,
CO[C@@H]1COCC[C@@H]1N[C@@H]1CC[C@@](C(=O)N2CCc3ncc(C(F)(F)F)cc3C2)(C(C)C)C1,inactive,
COc1ccc(C(=O)Nc2nc3ccccc3c(NCc3ccccc3)c2C#N)cc1,inactive,
Nc1nc(Cl)nc2c1ncn2[C@H]1C[C@H](O)[C@@H](CO)O1,inactive,
CN(C)CCCN(C)CCCN(C)C,inactive,
COc1ccc(OC(F)(F)F)cc1CN[C@H]1CCCN[C@H]1c1ccccc1,inactive,
C#CC(O)C(CC)CCCC (stereo not given),inactive,
C/C=C/C=C/C(=O)O,inactive,
OCC(O)CO,inactive,
CCCCC(CC)COP(=O)(OCC(CC)CCCC)OCC(CC)CCCC (stereo not given),inactive,
CCCCCCCC(=O)OC,inactive,
Cc1ccc(-c2cc(C(F)(F)F)nn2-c2ccc(S(N)(=O)=O)cc2)cc1,inactive,
CC(=O)CC(c1ccccc1)c1c(O)c2ccccc2oc1=O (stereo not given),inactive,
CCc1cc(C2=C(C(=O)O)N(c3ccccc3C(F)(F)F)S(=O)(=O)c3ccccc32)cc2c1OCO2,inactive,
CC(=O)OCC(COC(C)=O)OC(C)=O,inactive,
O=C1NC(=O)C(c2ccccc2)(c2ccccc2)N1,inactive,
CC(COCC(C)OC(=O)c1ccccc1)OC(=O)c1ccccc1 (stereo not given),inactive,
